# BH1578 lux ind: induces V. cholerae light production without autoinducers; 0.16% of 350,000 active; AID 588436; activation, % at 18.7 µM; V. cholerae BH1578 lux reporter, luminescence, 6 h; in the data active = activation mostly above about 9.7%, no sharp cut-off
# Y pestis TopoI: blocks Yersinia pestis topoisomerase I activity. 0.064% of 360,000 active. activity, % at 10 µM. Y. pestis Topo-I cleavage product accumulation, plate reader; in the data active = activity above about 50%, passing the limit was not always enough
# PfHsp40 yeast: restores yeast growth despite PfHsp40 toxicity. AID 504582. growth rescue, % at 12.5 µM. 0.68% of 340,000 active. S. cerevisiae expressing PfHsp40, growth rescue, ATP luminescence; in the data active = growth rescue above about 28%, passing the limit was not always enough;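 also: yeast W303a lacking pdr1 and pdr3 grown in galactose medium; growth measured after three days at 30 °C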
# TcdB GH inh: inhibitors of Clostridioides difficile toxin B glycohydrolase; P18177; TcdB glycohydrolase enzymatic assay, plate reader; inhibition, % at 9.99 µM; 0.24% of 350,000 active; in the data active = inhibition above about 10%
# VHR inh abs: blocks human VHR1 dual specificity phosphatase | P51452 | recombinant VHR phosphatase, pNPP absorbance | inhibition, % at 13.3 µM | 0.52% of 290,000 active; in the data active = inhibition above about 50%
# Target sequence (P51452 whole entry, looked up): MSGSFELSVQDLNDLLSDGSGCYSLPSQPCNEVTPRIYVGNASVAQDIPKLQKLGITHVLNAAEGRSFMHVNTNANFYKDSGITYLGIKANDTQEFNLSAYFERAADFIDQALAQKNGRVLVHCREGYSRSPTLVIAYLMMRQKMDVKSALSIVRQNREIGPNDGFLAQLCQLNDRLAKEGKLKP
# Mtb BioA inh: inhibitors of Mycobacterium tuberculosis BioA enzyme | purified M. tuberculosis BioA enzyme, plate reader | inhibition, % at 9.99 µM | 0.096% of 360,000 active | AID 602481; in the data active = inhibition above about 40%
# An asterisk follows results filed as active; i = inactive; · = not tested or not shown. Shown are actives, neighbours in structure and some others; about 1.2% of the full set was active somewhere.
SMILES,BH1578 lux ind,Y pestis TopoI,PfHsp40 yeast,TcdB GH inh,VHR inh abs,Mtb BioA inh
O=C(N/N=C/c1coc2ccccc2c1=O)c1cc(Br)ccc1O,i,5,89*,3,24,0
O=C1CSC(=Nc2ccc(O)cc2)N1,i,-6,-1,15*,38,0
C[C@@H]1CN([C@@H](C)CO)C(=O)c2c(c3ccccc3n2C)-c2ccccc2CO[C@@H]1CN(C)C,·,·,·,20*,·,0
O=C(NC(=S)NNC(=O)c1cccs1)c1ccccc1,0,-8,19,-2,18,0
C=CCc1c(C)nc(SC)nc1Nc1ccc(C(=O)O)cc1,0,1,-1,·,-5,-1
Cc1cc(C)nc(SCc2ccc(Br)cc2)n1,i,6,1,0,34,1
C[C@@H](O)C#Cc1ccc2c(c1)O[C@@H](CN(C)C(=O)c1ccncc1)[C@@H](C)CN([C@@H](C)CO)S2(=O)=O,·,·,·,-1,·,3
CC(=O)c1ccc(N2C(=NC(=O)COc3ccccc3)SC3CS(=O)(=O)CC32)cc1 (stereo not drawn),2,-1,1,4,44,-2
CN(C)C(=O)N1CCN(c2nc(-c3ccccc3)cs2)CC1,2,20,0,-1,53*,6
Cc1ccc2c(c1)C1CC(C)(O2)N(c2cccc(C(=O)N3CCN(c4ccccn4)CC3)c2)C(=O)N1 (stereo not drawn),0,19,0,1,56*,-4
Cc1ccccc1NC(C)C(=O)N/N=C/c1ccccc1OCc1cccc(Br)c1 (stereo not drawn),i,6,35*,·,-4,4
Cc1ccc(-c2nc3cc(Cl)ccc3o2)cc1,i,1,2,·,15,-1
COc1ccc(/C=C2\SC(=S)N(CCC(=O)N(CCO)Cc3ccccc3)C2=O)cc1OC,i,2,1,0,57*,-1
CCCNC(=O)N1[C@H](CO)[C@H](c2ccccc2)[C@@H]1CNC(=O)C1CCC1,·,·,·,1,·,·
CC(=O)NC(=S)NNC(=O)C(c1ccccc1)c1ccccc1,0,-3,62*,0,14,·
CCn1c(CC(=O)Nc2ccc(Cl)c(Cl)c2)nnc1SCc1ccc(Cl)cc1,i,-2,-3,·,5,·
COc1cccc(N2CC(O)Cn3c2nc2c3c(=O)[nH]c(=O)n2C)c1 (stereo not drawn),i,-2,0,-2,60*,0
COc1ccccc1N1C(=O)C(Cl)=C(Nc2ccccc2O)C1=O,0,-14,92*,·,10,·
S=C1NC[C@H](c2ccccc2)N1CCCCC1CCCCC1,0,29,330*,1,-5,-2
COc1cc2c(ccc3cc(OC)c(OC)c(O)c32)cc1O,0,-6,3,4,53*,-1
Cc1cc(C)cc(N(C(=O)c2csnn2)C(C(=O)NC2CCCC2)c2cccnc2)c1 (stereo not drawn),0,-3,0,2,30,1
Cc1c(Cl)ccc2c(C(N)=O)cc(-c3ccccn3)nc12,i,7,-1,1,3,·
CCOc1ccc(/C=N/NC(=O)C(O)c2ccccc2)c(O)c1 (stereo not drawn),1,-12,-1,-1,-18,-3
CCn1c(Cc2ccccc2)nnc1SCC(=O)Nc1ccc2c(c1)OCO2,i,2,-1,·,-4,3
Cc1cc(O)c(C(=O)/C=C/c2cccc([N+](=O)[O-])c2)c(=O)o1,i,-4,9,2,0,2
SMILES,BH1578 lux ind,Y pestis TopoI,PfHsp40 yeast,TcdB GH inh,VHR inh abs,Mtb BioA inh
O=[N+]([O-])c1cc(Br)c(Nc2ccccc2)c([N+](=O)[O-])c1,i,-5,67*,1,16,-1
Cc1cccnc1NC(=O)c1cccc(S(=O)(=O)N2CCCc3ccccc32)c1,-1,6,-4,-4,22,0
O=c1cc(CSc2ccc(Cl)cc2)nc(-c2ccccc2)[nH]1,0,0,-1,-1,9,·
Cc1nc(SCc2nc3ccc(Br)cc3[nH]2)c2oc3ccccc3c2n1,-1,17,7,2,·,-3
CCOc1ccc(NC(=O)CC(Cc2cc(C)cc(C)c2)C(=O)O)cc1 (stereo not drawn),1,6,1,1,53*,0
O=C(Nc1ccccc1Cl)OCC#CCOC(=O)Nc1ccccc1Cl,i,55*,·,0,·,-1
O=c1[nH]c(=S)c2ncn(-c3ccccc3)c2[nH]1,i,-9,·,1,27,-3
CCn1c(=O)n(CC)c2cc(N3CCCC3)c(NC(=O)c3c(F)cccc3F)cc21,i,4,-1,1,57*,3
Cc1ccccc1-c1nc(P(=O)(c2ccccc2)c2ccccc2)c(N2CCOCC2)o1,-1,53*,-1,2,18,·
CC1=C[C@H]2OC(=O)[C@@H](C)[C@H]2C[C@@H]2[C@H]1C[C@@H](O)[C@@]2(C)O,1,2,39*,1,-4,-1
Cc1csc2nc(O)c(C(=O)NC3CCCCCC3)c(=O)n12,i,14,-1,1,·,0
COc1ccc(/C=N/NC(=O)CCCC(=O)NC2CCCCC2)cc1,0,2,1,·,10,-5
O=C(N/N=C/c1ccccn1)c1ccc([N+](=O)[O-])cc1Cl,i,3,2,11*,6,2
O=C(O)c1ccc2c(c1)N(Cc1cccc(F)c1)C(=O)CS2,0,3,0,21*,-24,0
CCCS(=O)(=O)n1nc(-c2ccccc2)cc1N,0,3,2,3,54*,2
CCOC(=O)c1cc(C)sc1N1C(=O)C2C3C=CC(C3)C2C1=O (stereo not drawn),30*,5,0,·,4,1
Cc1nn(C)c(C(=O)N/N=C/c2ccncc2)c1Cl,0,-3,0,2,-9,7
COc1ccc(N2C(=O)C3C4C=CC(CC4)C3C2=O)c([N+](=O)[O-])c1 (stereo not drawn),i,1,1,·,19,0
CC(=O)N1N=C(c2ccc(C)cc2)OC1c1ccc(C)cc1 (stereo not drawn),i,5,0,·,-6,0
O=C1CCCc2c1cc(-c1ccccc1)n2-c1ccccc1,-1,29,3,·,10,0
CN(CC(=O)Nc1cccc(S(=O)(=O)NC2=NCCCCC2)c1)Cc1ccc(C(C)(C)C)cc1,i,-5,0,1,34,·
COc1ccccc1-n1c(N)c(C(N)=O)sc1=S,i,-2,1,·,52*,-1

# Bioassay records from PubChem.
